Data from PubChem BioAssay (NCI).
The panel holds about 83,000 compounds, 20% with a hit somewhere; the sample as a whole holds those more often.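 Testing used 96-well plates and a 48-hour single-concentration exposure. Example: -40 means 40% of the starting cells died.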 The source made the active and inactive calls. Rule for the calls: active = growth percent below 10; inactive = the rest.

What was measured:
Assay in all cases: NCI-60 one-dose screen, 48 h (100 = growth as untreated, 0 = no growth, -100 = all killed)
Conditions in all cases: 10 µM unless noted
SR leukemia = tested on: SR leukemia
OVCAR-8 ovarian = tested on: OVCAR-8 ovarian
OVCAR-5 ovarian = tested on: OVCAR-5 ovarian
OVCAR-4 ovarian = tested on: OVCAR-4 ovarian
SK-OV-3 ovarian = tested on: SK-OV-3 ovarian
IGROV1 ovarian = tested on: IGROV1 ovarian
OVCAR-3 ovarian = tested on: OVCAR-3 ovarian
HS 578T breast = tested on: HS 578T breast
NCI/ADR-RES ovarian = tested on: NCI/ADR-RES ovarian
RPMI-8226 leukemia = tested on: RPMI-8226 leukemia

Measured: growth

COc1ccc(-c2[nH]c3ccccc3c2/C=C(\C#N)S(=O)(=O)c2ccccc2)cc1
active: SR leukemia 1.93% | OVCAR-4 ovarian -14.3% | OVCAR-3 ovarian -35.7% | NCI/ADR-RES ovarian 0.134%
inactive: OVCAR-8 ovarian 44.4% | OVCAR-5 ovarian 32.2% | SK-OV-3 ovarian 29.2% | IGROV1 ovarian 32.7% | HS 578T breast 23.8%

CC1=C2C(=C[C@@](C)(CO)[C@@H]2OC(=O)N(C)CCN(C)C(=O)OC(C)(C)C)C(=O)[C@](C)(O)C12CC2
active: IGROV1 ovarian 9.25% | OVCAR-3 ovarian 3.63%
inactive: RPMI-8226 leukemia 48% | OVCAR-8 ovarian 36.6% | OVCAR-5 ovarian 19.2% | OVCAR-4 ovarian 43.8% | SK-OV-3 ovarian 35.3% | HS 578T breast 93.9% | NCI/ADR-RES ovarian 10.7%

COc1ccc(-n2c(-c3ccc(NC(=O)CCCl)cc3)nnc2-c2cc(OC)c(OC)c(OC)c2)cc1
active: SR leukemia 6.09% | OVCAR-3 ovarian 4.58%
inactive: RPMI-8226 leukemia 31% | OVCAR-5 ovarian 79.7% | OVCAR-4 ovarian 54.1% | SK-OV-3 ovarian 45.2% | IGROV1 ovarian 42.4% | NCI/ADR-RES ovarian 55.9%

CN(C)c1ccc(/C=N/N=C(N)N)cc1
inactive: SR leukemia 54.8% | OVCAR-5 ovarian 116% | OVCAR-4 ovarian 81.9% | SK-OV-3 ovarian 82.5% | IGROV1 ovarian 69.8% | OVCAR-3 ovarian 66.3% | HS 578T breast 78.2% | NCI/ADR-RES ovarian 50.5%

c1cncc(-c2nc3ccccc3[nH]2)c1
inactive: SR leukemia 90.6% | RPMI-8226 leukemia 75.3% | OVCAR-5 ovarian 86.5% | OVCAR-4 ovarian 104% | SK-OV-3 ovarian 95.3% | HS 578T breast 78.4% | NCI/ADR-RES ovarian 96.1%

NC(N)=N/N=C/c1ccc([N+](=O)[O-])cc1
inactive: SR leukemia 110% | OVCAR-8 ovarian 108% | OVCAR-5 ovarian 99.1% | OVCAR-4 ovarian 102% | SK-OV-3 ovarian 108% | IGROV1 ovarian 125% | OVCAR-3 ovarian 117% | HS 578T breast 86.5% | NCI/ADR-RES ovarian 78.5%

O=C(Nc1ccc(-n2cc(-c3ccncc3)c(-c3ccc(O)c(Cl)c3)n2)cc1)Nc1ccc(Cl)c(C(F)(F)F)c1
inactive: OVCAR-5 ovarian 43.4% | OVCAR-4 ovarian 42.2% | SK-OV-3 ovarian 32.6% | IGROV1 ovarian 22.8% | NCI/ADR-RES ovarian 17.9%
active: SR leukemia 4.23% | RPMI-8226 leukemia -19.2% | OVCAR-3 ovarian 1.16%

C=CCn1c(SCC(=O)Nc2ccc(C(=O)/C=C/c3cc(OC)c(OC)c(OC)c3)cc2)nnc1-c1ccc(OC)cc1
inactive: OVCAR-4 ovarian 19.3% | SK-OV-3 ovarian 16.6% | HS 578T breast 32.5% | NCI/ADR-RES ovarian 20.1%
active: RPMI-8226 leukemia -33.1% | OVCAR-8 ovarian 7.47% | OVCAR-5 ovarian 9.19% | IGROV1 ovarian -3.21% | OVCAR-3 ovarian -45.9%

OCc1cnccc1NC12CC3CC(CC(C3)C1)C2
inactive: SR leukemia 98.9% | RPMI-8226 leukemia 96.8% | OVCAR-5 ovarian 107% | OVCAR-4 ovarian 101% | SK-OV-3 ovarian 100% | IGROV1 ovarian 102% | OVCAR-3 ovarian 103% | HS 578T breast 103% | NCI/ADR-RES ovarian 98.8%

COc1cc(Nc2ncccc2C(=O)Nc2nc3ccc(F)cc3s2)cc(OC)c1OC
inactive: SR leukemia 104% | OVCAR-8 ovarian 91.2% | OVCAR-5 ovarian 105% | SK-OV-3 ovarian 91.7% | IGROV1 ovarian 74.5% | OVCAR-3 ovarian 55.6% | HS 578T breast 72.8% | NCI/ADR-RES ovarian 67.2%
active: OVCAR-4 ovarian 5%

Nc1nc(=S)ss1
inactive: SR leukemia 80.6% | OVCAR-8 ovarian 104% | OVCAR-5 ovarian 114% | OVCAR-4 ovarian 106% | SK-OV-3 ovarian 101% | IGROV1 ovarian 133% | OVCAR-3 ovarian 116% | HS 578T breast 98.2% | NCI/ADR-RES ovarian 104%

O=C1C(Cl)=C(Nc2ccccc2)C(=O)C(Cl)=C1Nc1ccccc1
inactive: RPMI-8226 leukemia 107% | OVCAR-8 ovarian 103% | OVCAR-5 ovarian 112% | OVCAR-4 ovarian 115% | SK-OV-3 ovarian 108% | IGROV1 ovarian 110% | OVCAR-3 ovarian 119% | NCI/ADR-RES ovarian 102%

O=C1c2ccccc2OC=C(c2ccccc2)N1CCCCNc1ccc(F)cc1
inactive: RPMI-8226 leukemia 69.8% | OVCAR-8 ovarian 80.6% | OVCAR-5 ovarian 95.7% | OVCAR-4 ovarian 89.9% | SK-OV-3 ovarian 67.9% | IGROV1 ovarian 81.9% | OVCAR-3 ovarian 110% | HS 578T breast 94.7% | NCI/ADR-RES ovarian 85.8%

O=C(CNc1cccnc1)Nc1ccc(C(=O)/C=C/c2ccc(Cl)cc2)cc1
inactive: RPMI-8226 leukemia 21.7% | OVCAR-8 ovarian 98.1% | OVCAR-5 ovarian 92.7% | OVCAR-4 ovarian 87.1% | SK-OV-3 ovarian 111% | IGROV1 ovarian 95.1% | OVCAR-3 ovarian 89.8% | HS 578T breast 82.1% | NCI/ADR-RES ovarian 98%

CCCC(=O)Oc1ccc(/C(=C(\C)c2ccc(Cl)cc2)c2ccc(OCCN(CC)CC)cc2)cc1
inactive: OVCAR-5 ovarian 30.4% | IGROV1 ovarian 12.5%
active: RPMI-8226 leukemia -49.5% | OVCAR-8 ovarian -48.4% | OVCAR-4 ovarian 3.08% | SK-OV-3 ovarian -6.52% | OVCAR-3 ovarian -64.6% | HS 578T breast -38.1% | NCI/ADR-RES ovarian -6.97%

C/C(=N\N=C1/SCC(=O)N1c1ccccc1)c1ccco1
inactive: RPMI-8226 leukemia 72.2% | OVCAR-8 ovarian 103% | OVCAR-5 ovarian 117% | OVCAR-4 ovarian 146% | SK-OV-3 ovarian 115% | IGROV1 ovarian 60.8% | HS 578T breast 104% | NCI/ADR-RES ovarian 104%

CC(C)(C)OC(=O)N1CC(Cn2cc(C(F)(F)F)c3c(Cl)ncnc32)C1
inactive: OVCAR-5 ovarian 112% | OVCAR-4 ovarian 81.6% | NCI/ADR-RES ovarian 77.7%
active: RPMI-8226 leukemia -48.4% | OVCAR-8 ovarian -72.4% | SK-OV-3 ovarian -24.4% | IGROV1 ovarian -79.1% | HS 578T breast -9.74%

COc1ccc(-c2nn(-c3ccc(NC(=O)c4cc(Cl)cc(Cl)c4)cc3)cc2-c2ccncc2)cc1Cl
inactive: OVCAR-8 ovarian 77.5% | OVCAR-5 ovarian 64.8% | OVCAR-4 ovarian 89.6% | SK-OV-3 ovarian 86.3% | IGROV1 ovarian 85.3% | OVCAR-3 ovarian 64.1% | NCI/ADR-RES ovarian 69.7%
active: RPMI-8226 leukemia -11.6%

CC(C)(C)C(=O)Nc1nc2c(s1)CCc1ccn(S(=O)(=O)c3ccccc3)c1-2
inactive: RPMI-8226 leukemia 78.6% | OVCAR-8 ovarian 100% | OVCAR-5 ovarian 97.7% | OVCAR-4 ovarian 95.2% | SK-OV-3 ovarian 96.1% | IGROV1 ovarian 97.3% | OVCAR-3 ovarian 95.3% | HS 578T breast 98.6% | NCI/ADR-RES ovarian 85.7%

COc1cc(C(=O)C[n+]2ccccc2)ccc1OC(C)=O
inactive: RPMI-8226 leukemia 97.9% | OVCAR-8 ovarian 102% | OVCAR-5 ovarian 105% | OVCAR-4 ovarian 96.8% | SK-OV-3 ovarian 97.5% | IGROV1 ovarian 107% | OVCAR-3 ovarian 106% | HS 578T breast 95.1% | NCI/ADR-RES ovarian 111%

Cn1c2ccccc2c2ssc(=S)c21
active: IGROV1 ovarian -26.5%
inactive: RPMI-8226 leukemia 124% | OVCAR-8 ovarian 102% | OVCAR-5 ovarian 99.7% | OVCAR-4 ovarian 89.5% | SK-OV-3 ovarian 119% | HS 578T breast 70.3% | NCI/ADR-RES ovarian 86.8%

C#CCn1c(-c2cc(OC)c(OC)cc2Br)nc(-c2ccccc2)c1-c1ccccc1
active: OVCAR-3 ovarian 9.74%
inactive: RPMI-8226 leukemia 48.9% | OVCAR-8 ovarian 57.4% | OVCAR-5 ovarian 77.5% | OVCAR-4 ovarian 63.2% | SK-OV-3 ovarian 16% | IGROV1 ovarian 40.9% | HS 578T breast 66.8% | NCI/ADR-RES ovarian 10.2%

CC(=O)N1N=C(CCC(=O)c2nc3ccc([N+](=O)[O-])cc3[nH]2)OC1c1ccc(O)cc1 (centres undefined)
inactive: RPMI-8226 leukemia 120% | OVCAR-8 ovarian 105% | OVCAR-5 ovarian 104% | OVCAR-4 ovarian 109% | SK-OV-3 ovarian 75.3% | IGROV1 ovarian 103% | OVCAR-3 ovarian 103% | HS 578T breast 104% | NCI/ADR-RES ovarian 99.9%

COc1ccc(/C=C/C(=O)c2ccc(Oc3ncnc4ccccc34)cc2)cc1OC
inactive: OVCAR-8 ovarian 85.1% | OVCAR-5 ovarian 92.9% | OVCAR-4 ovarian 70.4% | SK-OV-3 ovarian 91.1% | IGROV1 ovarian 33.5% | HS 578T breast 88.5% | NCI/ADR-RES ovarian 80.3%
active: RPMI-8226 leukemia 0.391%

COc1cc(/C=C/C(=O)c2c(C)[n+]([O-])c3ccccc3[n+]2[O-])ccc1O
inactive: RPMI-8226 leukemia 104% | OVCAR-8 ovarian 89.4% | OVCAR-5 ovarian 110% | OVCAR-4 ovarian 155% | SK-OV-3 ovarian 97.8% | IGROV1 ovarian 61.4% | HS 578T breast 99.4% | NCI/ADR-RES ovarian 104%

O=C(N/N=C1\SCC(=O)N1c1ccccc1)c1cc(-c2cc3ccccc3o2)nn1-c1ccccc1
inactive: RPMI-8226 leukemia 66.4% | OVCAR-8 ovarian 107% | OVCAR-5 ovarian 112% | OVCAR-4 ovarian 110% | SK-OV-3 ovarian 116% | IGROV1 ovarian 98.9% | HS 578T breast 109% | NCI/ADR-RES ovarian 108%

COc1ccccc1S(=O)(=O)Nc1ccc2c3c(cc(-c4ccoc4)nc13)C(=O)N2C
inactive: RPMI-8226 leukemia 15.5% | OVCAR-8 ovarian 70.5% | OVCAR-5 ovarian 76.3% | OVCAR-4 ovarian 55.1% | SK-OV-3 ovarian 59.3% | IGROV1 ovarian 62% | HS 578T breast 56.2% | NCI/ADR-RES ovarian 55.1%

C=C1C(=O)O[C@H]2[C@H]1CC/C(C(=O)Nc1ccc(OC)c(C(N)=O)c1O)=C\CC[C@@]1(C)O[C@@H]21
inactive: RPMI-8226 leukemia 70.8% | OVCAR-8 ovarian 68.2% | OVCAR-5 ovarian 75.1% | OVCAR-4 ovarian 67.2% | SK-OV-3 ovarian 80.7% | IGROV1 ovarian 55.5% | OVCAR-3 ovarian 25.4% | HS 578T breast 77.4% | NCI/ADR-RES ovarian 92.5%

CCn1c(SC)nnc1-c1cc2c([nH]c3ccccc32)c(-c2cccc(O)c2)n1
inactive: RPMI-8226 leukemia 30.1% | OVCAR-8 ovarian 25.4% | OVCAR-5 ovarian 48.8% | OVCAR-4 ovarian 12.5% | SK-OV-3 ovarian 27.5% | IGROV1 ovarian 35% | HS 578T breast 12.3%
active: NCI/ADR-RES ovarian 8.9%

COc1ccc2c(c1)C(=O)/C(=C/c1ccc(OCC(=O)c3ccc(Cl)cc3)cc1)O2
inactive: RPMI-8226 leukemia 58.9% | OVCAR-8 ovarian 84.9% | OVCAR-5 ovarian 105% | OVCAR-4 ovarian 78.4% | SK-OV-3 ovarian 98.8% | OVCAR-3 ovarian 83.7% | HS 578T breast 115% | NCI/ADR-RES ovarian 98.8%
